In all, about 16,000 sequences were measured (“Z-score”: median about -0.37, highest 2% from about 3.1 on). Shown is part of a subset that was picked to be rich in the highest values.
test system: RBM10 RRM1-ZnF-RRM2 (GST-tagged construct); test: RNAcompete 7-mer binding Z-score; higher = stronger binding preference
How it was run: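 A designed pool of 241 399 RNAs, each up to 41 nt and transcribed from microarray-derived DNA templates, was used at 1.5 nmol with 20 pmol of GST-tagged RBM10 constructs. The mixture, in 1 ml Hepes pH 7.8 buffer with KCl, NaCl, glycerol, DTT, BSA and glutathione Sepharose beads, was held 30 min at 4°C and then washed four times for 2 min at 4°C. Bound RNA was read out by microarray hybridisation, and enrichment of each heptamer motif was scored as a one-sided Z-score over the probes carrying it.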

Sequence | RNAcompete 7-mer binding Z-score
CUGGGGG | 1.81
AGAAGGC | 1.17
AAUUGGG | 2.6
UGCGCUG | -0.103
GGCUUGU | -0.318
CCCAAUA | -0.759
GCGGGGC | 2.5
AUGGGAC | 2.47
GAGCCCC | -0.581
UGUAGCC | -0.624
AAAGGUA | 3.53
AUGGGAG | 3.64
CCCCAAU | -0.755
UGGUUAG | 1.94
UUGUGUG | 0.0604
UGAAGCG | 0.581
UGUGGUG | 1.57
UAAUGGG | 2.89
AAGGGAA | 4.17
UCGAAAG | -0.00148
GGGUGCG | 2.85
GUGGAGC | 2.47
AUCGCAA | -0.388
CAAAGGG | 2.78

Sequence | RNAcompete 7-mer binding Z-score
CGAUUUA | -0.704
GCGGGAG | 2.64
UAGGAGC | 1.74
CGAGGCU | 0.217
AUGUAGA | 0.243
AAUGGUC | 0.822
ACGGGUA | 2.22
GGGAGUA | 2.34
ACUGGGG | 1.58
ACGGGUU | 2.32
ACGGGGG | 3.19
GGAGGGU | 3.8
CGCUAAU | -0.628
AGGCCUC | -0.828
GGAGAGA | 1.26
AAGUGUC | -0.322
CGGGGUU | 2.23
AGUGGCA | 1.68
ACCAGGU | 0.399
GUGGCGG | 3.22
AUGGGAA | 4.29
UCAUUCU | -0.752
UUAGUAA | -0.355
CGAGGUU | 0.727

Sequence | RNAcompete 7-mer binding Z-score
UGCGCUU | -0.744
CUGGGAG | 1.4
AUGGGCU | 1.51
GUAGGUA | 2.25
GCCAAAC | -0.573
GGUGGUU | 2.03
GGGGUGU | 3.53
AUGGGGG | 3.84
UGGGGGG | 3.39
GUCCUGC | -0.606
GGGUAUG | 3.69
GGUAGGC | 2.65
GGGUGUG | 3.51
AGUGGGG | 4.66
GUCUAAC | -0.486
AAAAAGG | 2.19
AGGGGGA | 2.14
CGGAGCA | 1.02
CGAGAGG | 1.46
GUGGUAG | 2.26
GUCAGGG | 1.81
CAAGGAG | 2.31
UUAGGCC | -0.471
UUCCGUC | -0.726

Sequence | RNAcompete 7-mer binding Z-score
AGGAGGG | 3.31
GGGCAGG | 3.39
AAGGGGA | 4.44
UCUGUCC | -0.81
CAGGGAU | 2.41
GCAGGAA | 2.07
GUUCUCU | -0.788
GAGUAGU | 0.68
ACGGGAU | 1.88
AGCGCUG | -0.0889
AGGUAAA | 2.1
GAUGAAC | 0.385
AAGGACA | 3.12
CGAGGUA | 1.8
CGCCUCA | -0.748
AUAGGAG | 2.27
AGAGGGC | 1.02
AGGGGGU | 3.03
UUGGGUG | 3.43
UCAGAGU | 0.0786
AGAUAGG | 2.87
GGGGGAU | 2.89
AGGUGAU | 1.62
CUGGAGG | 1.11

Sequence | RNAcompete 7-mer binding Z-score
UGGUGUG | 2.21
CUGGUGG | 1.22
GGGAAAA | 3.43
GAUGAGG | 3.6
CGGGUAA | 1.81
AGUGGGA | 4.3
AACCACA | -0.275
CGGGAUG | 2.31
CACAGGG | 2.49
UAUGAAC | -0.195
CUCGAAA | -0.493
AAAGGUG | 3.5
GGGGAUU | 2.36
GGGGUAA | 3.5
CGGUGGG | 3.18
AGGGGAC | 1.97
UAGCGAG | 0.694
UUUCGAU | -0.664
GAUUGCC | -0.672
AGAAAGG | 4.73
GUGAGGG | 4
GCACGGU | 0.519
ACUUCUU | -0.952
GGGUGAU | 3.16

Sequence | RNAcompete 7-mer binding Z-score
GGGGGAA | 2.61
GGUAUGU | 1.33
UGUGGCC | 0.0459
CGAAGGG | 2.68
CUAGUGC | -0.486
GUCCGCA | -0.672
GUGGUGG | 3.78
ACGUGGG | 2.48
AAAGGGA | 4.13
GCGCUGU | -0.191
ACUUUGG | -0.351
UGGGUAA | 2.38
CGGUAAG | 1.52
CGUGGGG | 3.57
AGGGCGG | 2.23
AGUAGGA | 3.08
CAUGUGU | -0.151
UCUGGUC | -0.522
UAAUAGG | 0.742
GCAAGUG | 0.709
GACUUCA | -0.672
GGGGAUC | 2.27
GAACAGG | 3.18
CGAUAAU | -0.256

Sequence | RNAcompete 7-mer binding Z-score
GAAGGCG | 2.66
AACAAAG | 0.355
GUGGCCA | 0.403
CGGGUGA | 2.55
UAGGGUA | 4.16
CAUGCAA | -0.289
GGGUGUA | 3.09
ACCAUUG | -0.584
AUGAGGC | 1.35
AGUUUUG | -0.0707
CGGAGCG | 1.45
GAGGGAG | 3.04
AUGGUGG | 3.33
AACAGGC | 1.62
GAGGGUG | 3.5
AAGGAUG | 3.89
UGGCUAU | -0.00148
CUCGGGA | 0.228
UGUACUU | -0.715
UCUGAUC | -0.876
GGGUUGA | 3.53
CGAAUGG | 1.4
GCAGCGG | 2.14
UCAAUGC | -0.533

Sequence | RNAcompete 7-mer binding Z-score
GAACGGC | 0.84
UAAAGGG | 2.65
GACGAGA | 0.691
GGAGGGG | 4.18
UGAGGGU | 3.92
CGGAAAG | 1.91
CUGGGUG | 1.82
GACGGGG | 2.79
CGCGAAC | -0.435
AGUAAGU | 0.188
GAGAGGG | 2.75
ACUAGGC | -0.235
GAAAAUG | 1.46
UCACAAU | -0.511
GGGCGGA | 3.09
UGGAGAG | 2.12
AGGGGAG | 2.52
GGCAUGC | 0.228
